Screening results deposited in PubChem by several laboratories.
Shown are actives, neighbours in structure and some others; about 28% of the full set was active somewhere.
CYP2C9 inhib = blockers of cytochrome P450 2C9 activity – biochemical, luminescence, ADME assay, primary screen. P11712. 96,000 compounds, 20% hits. CYP2C9 Supersomes, luciferin-H conversion. AID 777, 2007. inhibition, % at 5 µM;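 active = blocking of liver enzyme CYP2C9 beyond about 50% at 5 µM, limit read from the data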
CYP2C19 act = human CYP2C19 activators, primary screen, biochemical, luminescence. 96,000 tested, under 10 active. activation factor at 5 µM. recombinant CYP2C19, luciferin-H EGE luminescence; active compounds read high; 0 = fully inhibited enzyme, 1 = untreated enzyme. Cytochrome P450 2C19 (Homo sapiens), P33261;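 active = activation factor of at least 2 at 5 µM in the primary screen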;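 also: 0 = wells with 2.5 mM tranylcypromine and 1 = vehicle-only wells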
Target sequence (P33261 whole entry, looked up): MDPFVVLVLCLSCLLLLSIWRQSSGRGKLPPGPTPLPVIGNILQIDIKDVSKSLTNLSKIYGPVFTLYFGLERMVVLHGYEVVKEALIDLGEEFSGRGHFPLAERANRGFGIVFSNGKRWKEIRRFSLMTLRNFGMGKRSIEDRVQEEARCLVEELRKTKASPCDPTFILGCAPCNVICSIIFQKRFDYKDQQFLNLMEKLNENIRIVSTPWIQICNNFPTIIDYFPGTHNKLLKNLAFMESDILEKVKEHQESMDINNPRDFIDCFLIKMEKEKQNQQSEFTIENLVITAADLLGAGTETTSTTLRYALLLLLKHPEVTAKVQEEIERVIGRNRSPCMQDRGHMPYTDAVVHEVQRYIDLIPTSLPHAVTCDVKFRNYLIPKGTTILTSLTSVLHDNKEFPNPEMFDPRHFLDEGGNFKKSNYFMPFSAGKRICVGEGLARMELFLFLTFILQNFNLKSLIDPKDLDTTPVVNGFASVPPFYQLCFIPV
PLK1 PBD inh = Plk1 polo box domain binding inhibitors, primary screen, biochemical, fluorescence polarization; inhibition, %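 (tested at about 20 µM)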; Plk1 PBD phosphopeptide binding; 97,000 compounds, 0.13% hits; AID 693, 2007; in the data active = inhibition above about 34%, passing the limit was not always enough
PLK1 kinase inh = human PLK1 kinase inhibitors, primary screen, biochemical, TR-FRET; Serine/threonine-protein kinase PLK1 (Homo sapiens), P53350; inhibition, % at 10 µM; recombinant PLK1 kinase, TR-FRET peptide phosphorylation; 97,000 compounds, 0.53% hits; AID 619, 2007;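 active = inhibition of 50% or more in the single-concentration screen; inactive = inhibition below 50%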;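 also: 0% = DMSO max control and 100% = H-89 dihydrochloride min control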
CYP2C9 act = human CYP2C9 activators, primary screen, biochemical, luminescence | Cytochrome P450 2C9 (Homo sapiens), P11712 | recombinant CYP2C9, luciferin-H conversion; active compounds read high; factor 1 = untreated enzyme, 0 = blocked | activation factor at 5 µM | 96,000 compounds, 1.4% hits | AID 1024, 2008;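 active = activation factor of 2 or more for CYP2C9 at a 5 µM dose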;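 also: 0 = sulfaphenazole-blocked wells and 1 = vehicle-only wells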
CYP2C19 inhib = blockers of cytochrome P450 2C19 activity – biochemical, luminescence, ADME assay, primary screen; CYP2C19 Supersomes, luciferin-H EGE luminescence, 30 min; AID 778, 2007; P33261; inhibition, % at 5 µM; 96,000 compounds, 21% hits;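 active = CYP2C19 inhibition above a set limit at 5 µM in the primary screen, cut at about 50% in these data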;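 also: plate controls were negative control wells for no effect and 2.5 mM tranylcypromine positive control for full effect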
* = called active by the depositor; nt = no result shown.

SMILES	CYP2C9 inhib	CYP2C19 act	PLK1 PBD inh	PLK1 kinase inh	CYP2C9 act	CYP2C19 inhib
Cc1nn(Cc2ccc(Cl)c(Cl)c2)c(C)c1NC(=O)c1cc(CC(C)C)on1	82.1*	0.3	nt	nt	0.2	73.6*
COc1ccc(Cl)cc1N/C(N)=N/c1nc(CSc2ccc(C)cc2)cc(=O)[nH]1	76.3*	0.5	13.3	-4.3	0.2	52.1*
Cc1cc(=O)oc2cc(OCC(O)CN3CCc4ccccc4C3)ccc12 (stereo not given)	100.3*	0.4	-48.1	-10.8	0	64.8*
Cc1nn(-c2ccccc2)c(C)c1C(=O)OCC(=O)c1c(N)n(CC(C)C)c(=O)n(C)c1=O	61.3*	0.6	nt	nt	0.4	39.0
[O-]/[N+](=C\c1ccc(F)cc1)c1ccccc1	-2.9	0.7	-41.0	-10.2	1	32.5
COc1cc(C(=O)N2CCN(c3ncnc4sc(C)c(C)c34)CC2)cc(OC)c1OC	70.5*	0.3	44.1	-12.0	0.3	73.3*
CCOC(=O)C1(CC)NC(c2cccc(F)c2)C2C(=O)N(CC)C(=O)C21 (stereo not given)	nt	nt	3.3	-6.0	nt	nt
COc1ccccc1CN1CCN(C(=O)c2ccncc2)CC1	11.6	0.1	-3.1	-5.5	0.9	86.6*
Cc1ccc(CN2CCN(CC(=O)NCc3ccc(Cl)cc3)C2=O)cc1	34.8	0.6	17.2	-38.1	0.7	36.1
CCOc1ccc(NC(=O)CN2CCN(CC(=O)Nc3cc(OC)cc(OC)c3)CC2)cc1	59.0*	0.5	nt	nt	0.4	48.0
Cc1ccc(-c2nc3cnccn3c2Nc2ccc3c(c2)OCO3)cc1	86.2*	0.2	-8.8	23.4	0.1	78.1*
COc1ccc(-c2nc(CSCC(=O)NCc3ccc4c(c3)OCO4)c(C)o2)cc1OC	52.8*	0.3	nt	nt	0.5	65.1*
O=C(C1CC(c2ccc(F)cc2)=NO1)N1CCN(Cc2ccccc2)CC1 (stereo not given)	16.8	0.8	17.9	-8.4	0.8	22.2
COc1ccc(NCc2n[nH]nc2-c2ccccc2)cc1Cl	86.0*	0	-7.8	-3.4	0.1	96.9*
O=C(Cn1nc(-c2ccc(N3CCOCC3)c([N+](=O)[O-])c2)c2ccccc2c1=O)N1CCCCC1	46.7	1	-5.0	-14.4	0.5	4.4
COC(=O)CSc1nnc(-c2cccnc2)n1-c1cc(OC)cc(OC)c1	14.7	0.9	14.6	-2.1	0.9	6.9
O=C(Cn1ncn2c(cc3ccccc32)c1=O)NCc1ccco1	15.5	0.4	-1.2	-4.6	0.8	62.5*
Cn1c(C(=O)N2CCN(C(=O)c3ccco3)CC2)cc2c(=O)n(C)c3ccccc3c21	18.1	0.5	6.7	-17.4	0.8	53.3*
O=C(O)c1ccccc1C(=O)NCc1ccccc1	-9.1	0.8	-2.4	0.6	1.1	24.7
COc1ccc(-c2nc3n(n2)C(c2ccccc2)C2=C(CCCC2=O)N3)cc1OC (stereo not given)	28.1	0.9	9.1	0.0	0.7	14.4
CCN1CCN(S(=O)(=O)c2ccc(S(=O)(=O)NCC3CCCO3)cc2)CC1 (stereo not given)	1.2	1.1	-16.7	-7.5	1	-9.6
Cc1cccc(C)c1OCC(=O)N/N=C/c1cc2c(cc1[N+](=O)[O-])OCO2	36.1	0.5	18.4	-29.7	0.6	47.9
CN1CCN(c2ccccc2NS(=O)(=O)c2ccc3c(c2)CCN3C(=O)C2CCC2)CC1	nt	nt	7.6	-20.7	nt	nt
CN1CCN(c2ccc(NC(=O)Cc3ccccc3)cc2)CC1	20.5	0.9	9.3	-7.1	0.8	8.4
COC(=O)c1ccc2c(=O)n(Cc3ccco3)c(SCC(=O)Nc3ccccc3Cl)nc2c1	87.5*	0.7	21.4	-5.9	0.1	34.9
SMILES	CYP2C9 inhib	CYP2C19 act	PLK1 PBD inh	PLK1 kinase inh	CYP2C9 act	CYP2C19 inhib
CCCCc1[nH]c(=O)c(C#N)c2c1CCCC2	23.5	0.9	24.9	-9.8	0.8	7.6
CCCNC(=O)c1ccccc1C(=O)NCCC	6.8	1.1	-25.9	-4.8	0.9	-5.2
CC1CCCN(CC(=O)Nc2ccc(S(=O)(=O)N3CCCCCC3)cc2)C1 (stereo not given)	62.1*	0.7	-8.6	-12.9	0.4	26.5
CC(C)C(OC(=O)c1ccco1)C(=O)NCc1ccccc1 (stereo not given)	23.3	0.7	-3.9	-12.7	0.8	32.8
O=C(COc1ccccc1)Nc1ncccn1	46.9	0.9	11.8	-0.2	0.5	9.5
CCOC(=O)C1CCN(Cc2ccc(F)c(Br)c2)CC1	49.8	0.4	nt	nt	0.5	63.0*
